Measured values reported in PubChem BioAssay AID1159580 (chemical genetic matrix, 2015).
The whole screen tested about 5,500 compounds, of which about 2,000 (36%) were called active. Inconclusive results (about 18%) are left out. No stated cut-off is given here; in the data, active means normalized growth mostly below about 0.91 (no sharp cut-off); inconclusive means no clear call, values can overlap the other calls; inactive means mostly above about 0.92. The list shows a part of the results.

Experiment: chemical genetic growth profiling, strain panel (AID 1159580);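 further: tested at 20 µM; growth read once vehicle control cultures reached saturation at 30 °C; 1 = growth at the plate median or of vehicle wells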
Settings: S. cerevisiae deletion strains, growth OD

Measured: normalized growth

O=c1c2ccccc2nc2n1CCc1c-2[nH]c2ccccc12
inactive: locus YAL013W, strain DEP1, stronger effect = lower value 1.02 | locus YAL040C, strain CLN3, stronger effect = lower value 0.981 | locus YCL061C, strain MRC1 (second series), stronger effect = lower value 1.01 | locus YDR150W, strain NUM1, stronger effect = lower value 1.01 | locus YDR363W, strain ESC2, stronger effect = lower value 1.02 | locus YER002W, strain NOP16, stronger effect = lower value 0.996 | locus YGR078C, strain PAC10, stronger effect = lower value 1 | locus YJR075W, strain HOC1, stronger effect = lower value 1.02 | locus YMR263W, strain SAP30, stronger effect = lower value 1.01 | locus YMR307W, strain GAS1, stronger effect = lower value 0.999 | locus YNL128W, strain TEP1, stronger effect = lower value 0.964 | locus YNL153C, strain GIM3, stronger effect = lower value 0.928 | locus YNL175C, strain NOP13, stronger effect = lower value 0.945 | locus YNL197C, strain WHI3, stronger effect = lower value 0.97 | locus YNL224C, strain SQS1, stronger effect = lower value 0.982 | locus YNL322C, strain KRE1, stronger effect = lower value 1.02 | locus YOR083W, strain WHI5 (second series), stronger effect = lower value 0.906 | locus YPL055C, strain LGE1, stronger effect = lower value 1.02 | locus YPL241C, strain CIN2, stronger effect = lower value 1
